Data: ChEMBL document CHEMBL3988442, “University of Dundee, Small-Polar-MMV Screening Library” (2021)
Hit rate of the full screen: of about 48,000 compounds, about 13,000 (27%) showed an effect of 50% or more. The list shows a part of the results.

Test system: Wolbachia pipientis
Test: Anti-Wolbachia Cell-Based Screen
Type: functional
Parameters: scale not given: in the data most compounds retested in dose-response had high values
Conditions: 5 µM

| SMILES | Percent Effect [%] |
| --- | --- |
| O=C(c1cccnc1)N1CCc2onc(CN3CCCC3)c2C1 | -1.696 |
| COCCNC(=O)CN1CC=C(n2c(C)nc(=O)c3ccccc32)CC1 | 80.87 |
| O=C(c1cnco1)N1CCCC(Cc2nccs2)C1 (stereo not given) | -3.557 |
| CCc1nccn1C1CCCN(C(=O)c2cc(C3CC3)on2)C1 (stereo not given) | 0.1203 |
| N#Cc1c(Cl)nsc1N1CCN(CC2CC2)CC1 | 5.491 |
| CCn1nc2c(cc1=O)CN(Cc1nc(N)c3ccccc3n1)CC2 | 12.33 |
| CN(C)C(=O)C1CN(Cc2nccs2)CCN(S(C)(=O)=O)C1 (stereo not given) | 115 |
| Cn1cncc1-c1nnc([C@H]2CCN(Cc3cccnc3)C2)o1 | -10.77 |
| CN1CSC[C@H]1C(=O)N1CCN(Cc2cccc(Cl)c2)CC1 | -11.1 |
| COc1ccc(C(NC(=O)NCc2nnc3n2CCC3)C2CC2)cc1 (stereo not given) | 10.5 |
| CC(C)OCCS(=O)(=O)c1ccccc1C#N | -1.71 |
| CCc1nc(CN2CCCN(C(=O)C(C)n3ccnc3)CC2)cs1 (stereo not given) | 0.184 |
| COCCN(CCN(C)C)C(=O)NC1CCc2ccccc2C1 (stereo not given) | -2.569 |
| COCCn1cc(NC(=O)NC(C)CCc2ccccc2)ccc1=O (stereo not given) | -2.537 |
| O=C1NCCCC[C@@H]1Nc1ccc(-c2nc(C3CC3)no2)cn1 | -3.27 |
| Cc1noc(C)c1CN1CCc2ncc(Cn3cccn3)n2CC1.O=C(O)C(F)(F)F | -5.332 |
| O=C(NCc1ccccn1)[C@]12COC[C@H]1CN(Cc1cccnc1)C2.O=C(O)C(F)(F)F.O=C(O)C(F)(F)F.O=C(O)C(F)(F)F | 99.25 |
| c1ccc(Cc2noc(CN3CCCC3C3CCCCC3)n2)cc1 (stereo not given) | 35.45 |
| O=C(c1ccsc1)N1CCc2onc(CN3CCOCC3)c2C1 | -3.104 |
| NC(=O)CN(Cc1cccc(Oc2ccccc2)c1)C(=O)C1CC1 | 0.4693 |
| COCCC(=O)N1C[C@H]2CCC[C@@]2(COC)C1 | 114 |
| COc1ccccc1OC1CN(C(=O)Cc2c(C)nc(N)nc2C)C1 | -25.47 |

| SMILES | Percent Effect [%] |
| --- | --- |
| Cc1ncsc1C(=O)N1CCn2nc(CN3CCSCC3)cc2C1 | -3.157 |
| COCCN(C)C(=O)c1ccccc1-n1cccn1 | 3.962 |
| CC(C)(CNc1ccc2ccc(F)cc2n1)NS(C)(=O)=O | -16.93 |
| O=C1CO[C@@H]2CN(S(=O)(=O)c3ccccc3F)C[C@H]2N1 | 96.68 |
| CC1CN(C(=O)c2ccnc(OCCN(C)C)c2)c2ccccc21 (stereo not given) | 5.142 |
| CN1CCN(C[C@H]2CC[C@@H](Cc3ccc(CN4CCCC4)cc3)O2)CC1 | -1.169 |
| CSc1ccccc1C(=O)NCCC(O)c1ccco1 (stereo not given) | -13 |
| O=C(Nc1ccccc1Oc1cccc(F)c1)NC1CCS(=O)(=O)C1 (stereo not given) | 9.337 |
| CCCn1ncc(CN2C[C@@H]3CCCN3C[C@H]2Cc2ccccc2)c1C | 112.1 |
| Cc1cc(CN2C[C@H](N3CCOCC3)[C@@H]3OCCC[C@@H]32)oc1C.O=C(O)C(F)(F)F.O=C(O)C(F)(F)F | -6.636 |
| CCc1noc(CN(C)C(=O)c2ccccc2-c2ncn[nH]2)n1 | -19 |
| CC(C)c1cc(NC2CCN(C(=O)N3CCCC3)CC2)ncn1 | -23.56 |
| Cc1nccn1CCCn1cncc1-c1ccc2c(c1)CC(C)N2C.Cl (stereo not given) | 92.09 |
| COc1ccc(OC)c(CNC(=O)N2CCC(n3cncn3)CC2)c1 | 67.1 |
| COCC(O)CN1CCC(=O)N(Cc2ccccc2)Cc2ccccc21 (stereo not given) | 97.49 |
| CN(CC1Cc2ccccc2CN1C)C(=O)CSc1ccccn1 (stereo not given) | 0.2013 |
| CCc1cnc(C)nc1NCCN1CCCCCC1 | -2.933 |
| CN(CCCc1cnn(C)c1)C(=O)C1CCN(C(=O)C2CCC2)CC1 | 14.43 |
| CC(C)=CCN1CCN(C(C)c2cccnc2)CC1 (stereo not given) | 2.838 |
| CN(CCc1ccccn1)c1cnn(C)c(=O)c1Br | 101.4 |
| CCC(Nc1nc(CCN)nc2ccccc12)c1cc(C)ccn1 (stereo not given) | 5.857 |
| CCN(Cc1cccc(-c2ccncc2)c1)S(C)(=O)=O | 22.59 |

| SMILES | Percent Effect [%] |
| --- | --- |
| CCS(=O)(=O)c1ccc(N2CCC(NC(=O)C(C)SC)CC2)cc1 (stereo not given) | 6.219 |
| Cl.c1cncc(CNCc2cccs2)c1 | 109.5 |
| Cc1oc(NC(=O)C(C)N2CCN(C(C)(C)CO)CC2)c(C#N)c1C (stereo not given) | -7.519 |
| COCCN(C)C[C@@H]1CN(C(=O)c2cccc(Cl)c2)C[C@@H]1CO | 153.3 |
| Nc1nc(N)c2c(n1)OC1(CCN(C(=O)CC3CCNCC3)CC1)C2 | 145.9 |
| Cc1nsc(NC2CCN(c3ccccc3OC(F)F)C2=O)n1 (stereo not given) | -11.3 |
| Cc1cnn(CC2CN(Cc3cccc(OCC(N)=O)c3)CCO2)c1 (stereo not given) | -6.391 |
| CC(NCC(=O)NCC(=O)Nc1ccc(F)cc1)c1cccs1 (stereo not given) | 91.77 |
| Cc1cc(C)n(C2CCCN(C(=O)c3cc(C(N)=O)cs3)C2)n1 (stereo not given) | 143.1 |
| CC(C)(C)c1c[nH]c([C@@H]2COCCN2C2CCOCC2)n1 | 1.318 |
| Cc1ccccc1C(NC(=O)CNC(=O)c1ccoc1C)C(C)C (stereo not given) | -4.038 |
| Fc1ccc(-c2noc([C@@H]3Cc4nc[nH]c4CN3)n2)cc1 | -11.77 |
| CCN1CCNC(=O)C12CCN(C(=O)Cc1ccsc1)CC2 | 113.3 |
| Cc1ncc(CNCC2CCC(C(N)=O)CC2)n1-c1ccccc1 (stereo not given) | -1.319 |
| CCCn1cnnc1CNC(=O)CC1C(=O)NCCN1C(C)C (stereo not given) | -4.75 |
| CSCCC(O)C(=O)N1CCCN(Cc2cccnc2)CC1 (stereo not given) | -2.174 |
| CC1CCN(C)c2ccccc2N1C(=O)c1ccnc(-n2cncn2)c1 (stereo not given) | -2.842 |
| c1ccc(CCCN2CCCC(Nc3cnc4ccccc4n3)C2)cc1 (stereo not given) | 45.74 |
| Cc1cc(C)n(CCCn2cncc2-c2ccc3c(c2)CC(C)N3C)n1.Cl (stereo not given) | 95.59 |
| CC(C(=O)N1CCCC1)N1CCC(c2nccn2Cc2cscn2)CC1 (stereo not given) | 9.079 |
| COc1cccc(S(=O)(=O)N2CCC(O)(CN(C)C)C2)c1 (stereo not given) | -4.6 |
| O=C(NCC1CCOCC1)[C@H]1C[C@@H]2CCN(c3nncs3)C[C@@H]2O1.O=C(O)C(F)(F)F | 99.44 |

| SMILES | Percent Effect [%] |
| --- | --- |
| COCc1nc(C(=O)N2CCCC2c2c(C)nn(C)c2C)cs1 (stereo not given) | 3.792 |
| O=S(=O)(Nc1c(F)cccc1N1CCCC1)c1cncc(F)c1 | -6.105 |
| CC(C)c1ncc(C(=O)N(C)c2ccc(Br)cn2)s1 | 0.7212 |
| COc1ccc(C2CCCN2c2cnccn2)c(OC)c1 (stereo not given) | 8.264 |
| Cc1ccnc2c1NC(=O)CN2C(=O)CCC(F)(F)F | -8.698 |
| CCCC(C#N)NC(=O)CCCOc1cccc(F)c1 (stereo not given) | -0.6223 |
| CC(C)CN1CCC2(Cc3ccccc3NC2=O)C1 (stereo not given) | 2.79 |
| CC(C#N)CSc1ccccc1NCC(=O)NCc1cccs1 (stereo not given) | -12.24 |
| CN(Cc1nc(-c2ccccc2)no1)Cc1cnc(N2CCOCC2)s1 | 97.7 |
| CC1CCCN(c2ccccc2OCC(=O)NC2CCOCC2)C1 (stereo not given) | 10.97 |
| O=C(Nc1cnc2n1CCCC2)c1cccc(-n2cnnc2)c1 | -1.722 |
| O=C(C1=CCCC1)N1C[C@H]2CCC[C@@]2(COCc2ccncc2)C1.O=C(O)C(F)(F)F | 12.49 |
| CN(CCOc1ccc(Br)cc1)Cc1cscn1 | -4.62 |
| O=C1N[C@@H]2CCN(C(=O)C3CC3)[C@@H]2C(=O)N1c1ccccc1 | -5.528 |
| COc1ccc(N(c2ccccc2)c2ccc(C(=O)O)s2)cc1 | 119.4 |
| O=C(Nc1ccccc1)c1cccc(S(=O)(=O)NC[C@@H]2C[C@H](F)CN2)c1 | 3.3 |
| Cc1cc(N(C)CCCn2cccn2)nc(N)n1 | 93.8 |
| CCc1cc(C(=O)N2CCC3(CCCN(CCOC)C3=O)C2)cs1 (stereo not given) | -4.642 |
| Cc1cn2nc(N3CCCCC3Cn3cccn3)sc2n1 (stereo not given) | 120.6 |
| CS(=O)(=O)N1CCOC2(CCCN(c3ncc(F)cn3)C2)C1 (stereo not given) | 0.4401 |
| CN1CCC(CNC(=O)c2cccc(C(F)(F)F)c2)c2ccccc21 (stereo not given) | -15.52 |
| Cn1ccnc1CN1CCC2(CC1)CN(c1ccccn1)CCO2.O=C(O)C(F)(F)F.O=C(O)C(F)(F)F | -7.538 |

| SMILES | Percent Effect [%] |
| --- | --- |
| CCOCc1nc2c(c(N3CC=CC3)n1)CCN(C1CCOCC1)CC2 | -25.57 |
| CN(CCCc1cnn(C)c1)c1nccc(-c2cc(C(=O)O)ccn2)n1 | 108.4 |
| CCN(Cc1ccc2c(c1)OCO2)S(=O)(=O)N(C)C | 94.54 |
| O=C(c1cn(-c2cc(N3CCOCC3)ncn2)cn1)N1CCSCC1 | -13.27 |
| O=S(=O)(NCc1ccccc1)NCc1nc(-c2ccncc2)n[nH]1 | -34.55 |
| Cc1nc(CN2CCCN(C(=O)c3ccccn3)CC2)oc1C | 3.458 |
| CCS(=O)(=O)N1CCC[C@]2(C(=O)N(C)C)CN(c3ccccn3)C[C@@H]2C1.O=C(O)C(F)(F)F | -14.88 |
| CCOC1CCCN(C(=O)NCCc2ccn(-c3ccccc3)n2)C1 (stereo not given) | 9.361 |
| Cc1cn(CC(=O)NC2CCN(C(=O)C3CC3)CC2)c2ccccc12 | 4.79 |
| COc1nn(C)c2c1CCCN(S(=O)(=O)c1ccccc1F)C2 | 9.619 |
| Cc1ccc(NC2CCN(C(=O)c3n[nH]c4ccccc34)CC2)nn1 | -3.019 |
| NC(=O)COc1ccc(CN2CCC3(CC2)[C@H](O)C[C@@H]3O)cc1Cl | 17.24 |
| O=S(=O)(Cc1nc(C2CC2)no1)c1ccccc1F | -2.004 |
| Cc1cc(C)n(CC2CCCN2C(=O)c2c[nH]c(=O)c(Cl)c2)n1 (stereo not given) | 130 |
| CCC(C)N(C)S(=O)(=O)c1ccc(CCNC(C)=O)s1 (stereo not given) | 12.12 |
| CC(C)N(CC(N)=O)CC(=O)N(C1=CCCCC1)C1CC1 | -0.3485 |
| CN(C)c1nc2c(c(N3CCC(O)CC3)n1)CN(CC1CCNC1)CC2 (stereo not given) | -8.406 |
| COc1ccccc1[C@@H]1CN(Cc2cc(C(C)(C)C)[nH]n2)C[C@H]1C(=O)O | -3.476 |
| CC(C)c1noc(C(C)N2CCN(Cc3ccco3)CC2)n1 (stereo not given) | -4.875 |
| CC1c2ncc(Cn3cccn3)n2CCN1S(=O)(=O)C1CC1 (stereo not given) | 92.87 |
| CCc1ncc2c(n1)CN(Cc1nc(-c3ccco3)oc1C)CC2 | 106.4 |
| Nc1ccc(-c2cc(O)cc(CCC3CCCCN3)c2)cn1 (stereo not given) | -4.594 |
